Mcl-1 Bim block: inhibitors of Bim peptide binding to Mcl-1, primary screen, biochemical, bead-based flow cytometry, multiplex; Induced myeloid leukemia cell differentiation protein Mcl-1 (Homo sapiens), Q07820; Bim peptide-Mcl-1 binding; inhibition, % at 10 µM; actives 0.1% (n = 190,000); AID 1009, 2008; in the data active means inhibition above about 40%;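 further: 0% = no compound tracer wells and 100% = peptide blocker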
MCL1-BIM inh: inhibitors of MCL1 binding to BIM-BH3, primary screen, biochemical, fluorescence polarization; Induced myeloid leukemia cell differentiation protein Mcl-1 (Homo sapiens), Q07820; GST-MCL1 / FITC-Bim-BH3 fluorescence polarization; inhibition, % at 10.9 µM; actives 0.68% (n = 320,000); AID 2057, 2009;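 active means inhibition above the mean inhibition of all tested compounds plus 3 SD, set per campaign, cut at about 40% in these data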;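 further: 0% = DMSO wells and 100% = unlabeled Bim-BH3 peptide control; higher means more loss of mP so more displacement of Bim peptide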
Mcl1-Noxa inh: Mcl-1/Noxa binding inhibitors, primary screen, biochemical, TR-FRET, 1536-well; Induced myeloid leukemia cell differentiation protein Mcl-1 (Homo sapiens), Q07820; TR-FRET Mcl-1/Noxa peptide binding, 2 h; actives 1.5% (n = 220,000); inhibition, % at 21.7 µM;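 active means compounds that cut the protein-peptide binding signal by more than 50% relative to plate controls in a single-dose test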;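 further: His-tagged Mcl-1 with rhodamine Noxa BH3 peptide and terbium anti-His antibody; 0% = Mcl-1 plus Noxa peptide wells and 100% = peptide-only wells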
Mcl1 Bid PPI: Mcl-1/Bid binding inhibitors, primary screen, biochemical, TR-FRET, 1536-well. TR-FRET Mcl-1/Bid-Dy647 peptide binding. inhibition, % at 21.7 µM. actives 0.97% (n = 220,000). AID 1021, 2008;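 active means compounds that cut the binding signal by more than half at the single screening dose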;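 further: His-tagged Mcl-1 with europium anti-His antibody binding Bid BH3 peptide; 0% = Mcl-1 plus peptide wells and 100% = peptide-only wells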
GLD-1 RNA inh: GLD-1/TGE RNA complex disruptors, primary screen, biochemical, fluorescence polarization | Female germline-specific tumor suppressor gld-1 (Caenorhabditis elegans), Q17339 | purified GLD-1 + fluorescein TGE RNA | inhibition, % at 5.96 µM | actives 0.44% (n = 320,000) | AID 2280, 2010;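 active means percent inhibition above a per-plate cutoff, the plate mean of test compounds plus 3 SD, cut at about 30% in these data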;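 further: 0% = DMSO wells with GLD-1 and probe and 100% = wells lacking GLD-1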
Target sequence (Q17339 whole entry, looked up): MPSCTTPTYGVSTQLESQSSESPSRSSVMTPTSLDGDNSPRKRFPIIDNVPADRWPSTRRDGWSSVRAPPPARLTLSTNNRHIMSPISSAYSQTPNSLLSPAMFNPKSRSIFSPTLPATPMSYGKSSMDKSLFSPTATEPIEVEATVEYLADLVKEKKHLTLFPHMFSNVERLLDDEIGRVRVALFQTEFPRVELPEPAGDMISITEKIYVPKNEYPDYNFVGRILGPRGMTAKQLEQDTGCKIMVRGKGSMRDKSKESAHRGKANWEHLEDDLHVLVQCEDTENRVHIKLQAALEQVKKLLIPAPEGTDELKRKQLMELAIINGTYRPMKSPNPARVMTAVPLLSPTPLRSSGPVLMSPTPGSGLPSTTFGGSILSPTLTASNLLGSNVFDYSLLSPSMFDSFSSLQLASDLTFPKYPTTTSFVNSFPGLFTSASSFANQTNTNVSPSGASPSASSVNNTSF
BCLXL inh: inhibitors of human Bcl-xL, primary screen, biochemical, fluorescence polarization, HTS; Bcl-2-like protein 1 (Homo sapiens), Q07817; inhibition, % at 10.9 µM; GST-Bcl-xL / FITC-Bim BH3 peptide fluorescence polarization; AID 2129, 2009; actives 0.7% (n = 320,000);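 active means inhibition above the mean of all tested compounds plus 3 SD, cutoff set per campaign, cut at about 30% in these data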;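 further: 0% = DMSO wells and 100% = unlabeled Bim-BH3 peptide competitor; inhibitors lower millipolarization by displacing the labeled peptide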
* hit, by the source's call; x = not tested or not shown; + = active, no number. Shown are actives, neighbours in structure and some others; about 2.3% of the full set was active somewhere.

SMILES | Mcl-1 Bim block | MCL1-BIM inh | Mcl1-Noxa inh | Mcl1 Bid PPI | GLD-1 RNA inh | BCLXL inh
O=C(Nc1cccc(S(=O)(=O)NC2=NCCCCC2)c1)c1cc(-c2ccccc2)nc2ccccc12 | 3 | 8 | -16 | 4 | 5 | 7
O=C(CSc1nnc(SCc2cccc3ccccc23)s1)N=Nc1c(O)[nH]c2ccccc12 | -12 | -10 | 60* | 79* | 0 | -5
Cc1cccc2c(N=O)c(O)[nH]c12 | x | 2 | 55* | -50 | -6 | 9
COCCN(CC(=O)Nc1cccc(C)c1C)C(=O)CN1C(=O)NC2(CCCCC2)C1=O | x | -8 | x | x | -2 | -6
O=C(Nc1ccc2sccc2c1)c1ccc(Cl)s1 | -2 | 4 | 7 | 82* | 6 | 2
C=CCN1C=C2C(=O)C(C)(OC(=O)CC)C(=O)C=C2C=C1CCCC (configuration not stated) | x | 29 | 15 | -85 | 42* | 29
CS/C(N)=N/S(=O)(=O)c1ccc(NC(C)=O)cc1 | x | 4 | 10 | -25 | 4 | 5
S=C(Nc1ccc2nc(-c3ccccn3)c(-c3ccccn3)nc2c1)N1CCCCCC1 | 3 | 41* | -3 | -62 | 15 | 35*
Cc1cc(C)cc(OCC(=O)Nc2ccc(N3CCCC3)cc2)c1 | 9 | 12 | 67* | 5 | 4 | 3
CCc1nc2oc3ccccc3c(=O)c2c(=O)n1-c1ccc(C)cc1 | x | 20 | 54* | -19 | -4 | 13
CCN(c1ccc(NS(=O)(=O)c2cc(Cl)ccc2Cl)cc1)C(C)C | -2 | 24 | 48 | -58 | 5 | 15
CC1=Nc2ccc(C)cc2/C1=C/c1c(N)n2c(S(=O)(=O)C(C)C)nsc2nc1=O | -2 | x | 81* | 17 | x | x
COc1ccccc1OC(C)C(=O)N(Cc1ccco1)C1CCS(=O)(=O)C1 (configuration not stated) | x | 0 | x | x | 1 | 1
Cc1ccc(C(=O)NCCc2csc(-c3cccnc3)n2)cc1 | -1 | 7 | -10 | -10 | -2 | 6
O=c1c(-c2ccco2)[n+]([O-])c2ccccc2n1OCc1c(F)cccc1F | x | -6 | 33 | 5 | 10 | 2
CCOC(=O)Cc1csc(SCC(=O)Nc2sc3c(c2C(N)=O)CCC3)n1 | -1 | 39 | 71* | -39 | -15 | 14
Cc1ccc2c(c1)c1c(n2CCc2ccc(C)nc2)CCN(C)C1 | x | 13 | x | x | 19 | 17
COc1ccc(C(=O)Nc2ccc(NC(C)=O)cc2)cc1S(=O)(=O)N1CCCC1 | x | -4 | x | x | 7 | 4
COc1cc(NCCC(=O)c2cccs2)c(OC)cc1Cl | -1 | 2 | 86* | -28 | -1 | 3
CC(Oc1ccc(Cl)cc1Cl)C(=O)N(C)c1ccccc1 (configuration not stated) | 0 | 7 | 16 | 94* | 9 | 0
O=C1N=C2N(CCN3CCCCC3)c3ccccc3N2/C1=C\c1ccc([N+](=O)[O-])o1 | 0 | x | 12 | 83* | x | x
CCOC(=O)c1ccccc1NC(=O)Cc1c(C(=O)O)n(C)c2ccccc12 | x | 11 | x | x | 2 | 5
Oc1[nH]c2ccccc2c1N=Nc1nc2ccccc2s1 | -2 | 28 | 84* | 59* | 1 | 16
COc1cc(NC(=O)c2cc3c(C)nc4ccccc4c3o2)cc(OC)c1OC | -1 | 3 | 56* | -20 | -3 | 0
Cc1cc(/C=N/n2c(COc3ccccc3C)nc3ccccc3c2=O)c(O)c([N+](=O)[O-])c1 | -1 | 8 | 81* | -2 | 6 | -1
SMILES | Mcl-1 Bim block | MCL1-BIM inh | Mcl1-Noxa inh | Mcl1 Bid PPI | GLD-1 RNA inh | BCLXL inh
Cc1cc(NC(=O)CSc2nnc3c(C)cc4ccccc4n23)no1 | 0 | -4 | 2 | -21 | 7 | 2
O=C(COc1cc2oc(=O)c3c(c2cc1Cl)CCC3)NCC(O)c1ccccc1 (configuration not stated) | x | 1 | x | x | 2 | 1
CC1=CC(=O)C=C(C)C1=NOC(=O)c1cccc([N+](=O)[O-])c1 | -3 | 6 | 53* | -10 | -8 | 11
Cc1cccc(/C=N\N=C\c2cccc(C)c2)c1 | x | 3 | x | x | 3 | 2
Cc1cc(NS(=O)(=O)c2ccc(NC(NC(=O)C(C(F)(F)F)C(F)(F)F)(C(F)(F)F)C(F)(F)F)cc2)no1 | 1 | x | 40 | 71* | x | x
CCC1CCC/C1=N\NC(=O)c1ccccc1C (configuration not stated) | x | -3 | x | x | 7 | 0
COC(=O)c1cc(NS(=O)(=O)c2ccc(C)c3ccccc23)ccc1N1CCOCC1 | x | 1 | 5 | -50 | 1 | 2
O=C(Nc1nc2ccccc2[nH]1)NC1CCCCC1 | x | 3 | x | x | -2 | 3
Cc1cc(NC(=O)CCN2C(=O)/C(=C\c3ccccc3)SC2=S)no1 | x | 3 | 71* | -5 | -2 | 2
Cc1ccc(/C=N/NC(=O)c2ccc3nc[nH]c3c2)o1 | x | 9 | 55* | -8 | 5 | 7
Oc1[nH]c(=S)sc1C=C1N=c2ccccc2=N1 | x | 4 | 17 | -45 | 3 | 3
Cc1cccc(NC(=O)NC2CCCc3ccccc32)c1 (configuration not stated) | x | 2 | x | x | 6 | 5
CCN(CC)c1ccc(NC(=O)Cn2ncc3c(C)n(Cc4ccccc4F)c(C)c3c2=O)c(C)c1 | 3 | -13 | 64* | 65* | -6 | 1
O=C(O)c1ccc(-n2cc(-c3cc4ccccc4oc3=O)[nH]c2=S)cc1 | 0 | x | 50* | -29 | x | x
CCOc1ccccc1NC(=O)C(c1ccccc1)N1CCN(C(=O)c2ccco2)CC1 (configuration not stated) | x | 3 | x | x | -1 | 7
COc1cccc(/C=N/NC(=O)c2cc3c(OC)cccc3[nH]2)c1O | -4 | -5 | 59* | -36 | -24 | -4
CCOC(=O)c1nnc(-c2ccc(C)cc2)nc1Sc1ccccc1Cl | 2 | -1 | 14 | -3 | 8 | -3

High-throughput results from PubChem BioAssay.
